According to PubChem BioAssay (Tox21):
Results filed as inconclusive are left out. Entries that show only a call come without a potency. Activity calls are given as the source filed them. Unless noted, calls come from the whole dose curve; as a rule, active = well fitted curve in the direction sought with a large enough effect in the repeat runs; inconclusive = weak or mixed curves; inactive = no such curve, though single readings can be large; an effect the other way counts as inactive or inconclusive.

Key:
[1] = qHTS assay to identify small molecule antagonists of the thyroid receptor (TR) signaling pathway - cell viability counter screen (AID 743064); note: nearly all actives have a fitted effect of over 50% in size; note: potency is the fitted concentration of half-maximal effect
In short: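 Same-well viability check: GH3.TRE-Luc cells stimulated with 1 nM T3 alongside test compound for 23.5 h, followed by CellTiter-Fluor fluorescence.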

[2] = qHTS assay to identify small molecule antagonists of the thyroid receptor (TR) signaling pathway (AID 743065); note: nearly all actives have a fitted effect of over 55% in size; note: potency is the fitted concentration of half-maximal effect
In short: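 Antagonism measured as loss of luciferase signal in GH3 cells stably carrying a TRE-luciferase reporter, co-treated with compound and T3 (1 nM final) for 23.5 h at 37 C. Viability was read in the same well by CellTiter-Fluor.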

[3] = system: thyroid hormone receptor (rat, GH3 cells); assay: qHTS assay to identify small molecule agonists of the thyroid receptor (TR) signaling pathway (AID 743066; calls by dose curve)
[4] = qHTS assay to identify small molecule antagonists of the estrogen receptor alpha (ER-alpha) signaling pathway - cell viability counter screen (AID 743074; calls by dose curve;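 note: HEK293 cells carrying ER-alpha-UAS-bla reporter stimulated with 17beta-estradiol; nearly all actives have a fitted effect of over 45% in size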; note: potency is the fitted concentration of half-maximal effect)
[5] = qHTS assay to identify small molecule antagonists of the estrogen receptor alpha (ER-alpha) signaling pathway using the BG1 cell line - cell viability counter screen (AID 743081);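 note: compound given together with 17beta-estradiol as the ER stimulus; nearly all actives have a fitted effect of over 45% in size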
Aromatase (Homo sapiens) = Aromatase (Homo sapiens) (UniProt P11511); assay: qHTS assay to identify aromatase inhibitors (AID 743083); note: nearly all actives have a fitted effect of over 55% in size; note: potency is the fitted concentration of half-maximal effect
[6] = target: Aryl hydrocarbon receptor (Homo sapiens) (UniProt P35869); assay: qHTS assay to identify small molecule that activate the aryl hydrocarbon receptor (AhR) signaling pathway (AID 743085); note: nearly all actives have a fitted effect of over 15% in size; note: potency is the fitted concentration of half-maximal effect;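 for activation: HG2L7.5c1 human HepG2 liver cells with stably integrated DRE-driven firefly reporter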
In short: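 Reporter assay in engineered HepG2 line HG2L7.5c1, whose plasmid carries twenty dioxin responsive elements upstream of firefly luciferase. Treatment lasted 24 h at 37C; ONE-Glo luminescence gauged induction.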

[7] = qHTS assay to identify small molecule that activate the aryl hydrocarbon receptor (AhR) signaling pathway - cell viability counter screen (AID 743086); note: nearly all actives have a fitted effect of over 45% in size; note: potency is the fitted concentration of half-maximal effect
In short: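 Cytotoxicity counter screen: CellTiter-Fluor signal (30 min, 37 C) in 4000 HepG2 cells/well carrying the DRE-luciferase reporter, following 24 h compound exposure at 37 C.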

[8] = target: Peroxisome proliferator-activated receptor gamma (Homo sapiens) (UniProt P37231); assay: qHTS assay to identify small molecule agonists of the peroxisome proliferator-activated receptor gamma (PPARg) signaling pathway (AID 743094; active = well fitted activation curve with a large enough effect in the signal ratio in the repeat runs, not every such curve was filed as active; the % refers to the signal ratio)
In short: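 Cell-based bla reporter, HEK293H background, PPARg-driven UAS. Pre-incubation 5 h, 37C, 5% CO2. Compound 17 h, 37C. Substrate 1 h RT; fluorescence.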

[9] = qHTS assay to identify small molecule antagonists of the peroxisome proliferator-activated receptor gamma (PPARg) signaling pathway - cell viability counter screen (AID 743194); note: nearly all actives have a fitted effect of over 55% in size; note: potency is the fitted concentration of half-maximal effect
In short: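 Viability was measured as CellTiter-Glo luminescence in GeneBLAzer PPARg UAS-bla HEK293H cells. These cells had been exposed 17 h at 37 C to compounds together with rosiglitazone at 50 nM final, with the beta-lactamase readout taken in the same wells.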

[10] = qHTS assay for small molecule agonists of the antioxidant response element (ARE) signaling pathway (AID 743202; active = well fitted activation curve with a large enough effect in the signal ratio in the repeat runs, not every such curve was filed as active; the % refers to the signal ratio)
In short: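 After 16 hours of compound treatment at 37 C, HepG2 cells with a stably integrated ARE-driven beta-lactamase reporter were loaded 2 hours at room temperature with LiveBLAzer B/G FRET substrate and fluorescence intensity measured.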

[11] = qHTS assay for small molecule agonists of the antioxidant response element (ARE) signaling pathway - cell viability counter screen (AID 743203; calls by dose curve; note: nearly all actives have a fitted effect of over 55% in size; note: potency is the fitted concentration of half-maximal effect)
In short: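 Measured in the same wells as the beta-lactamase ARE reporter, this read-out is CellTiter-Glo luminescence from HepG2 ARE-bla cells given compounds for 16 hrs.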

[12] = qHTS assay for small molecule activators of the heat shock response signaling pathway - cell viability counter screen (AID 743209); note: nearly all actives have a fitted effect of over 50% in size; note: potency is the fitted concentration of half-maximal effect
In short: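 Same-well multiplex: after 2.5 h room-temperature incubation with LiveBLAzer B/G substrate and fluorescence reading, CellTiter-Glo reagent was added to HSE-bla HeLa cells that had received compound for 5 h at 37 C; luminescence read after 30 min.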

[13] = qHTS assay for small molecule activators of the heat shock response signaling pathway (AID 743210; active = well fitted activation curve with a large enough effect in the signal ratio in the repeat runs, with a control signal flat, not every such curve was filed as active; the % refers to the signal ratio)
In short: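 Compound exposure lasted 5 h at 37 C in HeLa cells carrying a heat-shock-element-driven beta-lactamase reporter. Read-out: fluorescence intensity after 2.5 h room-temperature loading with LiveBLAzer B/G FRET substrate.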

[14] = qHTS assay to identify aromatase inhibitors - cell viability counter screen (AID 743084); note: potency is the fitted concentration of half-maximal effect
[15] = target: Peroxisome proliferator-activated receptor gamma (Homo sapiens) (UniProt P37231); assay: qHTS assay to identify small molecule antagonists of the peroxisome proliferator-activated receptor gamma (PPARg) signaling pathway (AID 743191; calls by dose curve; note: nearly all actives have a fitted effect of over 30% in size; note: potency is the fitted concentration of half-maximal effect)
In short: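 Beta-lactamase reporter under UAS control in HEK293H PPARg-bla cells; compound treatment 17 h at 37C. Read-out: fluorescence intensity after 1 h room-temperature incubation with LiveBLAzer B/G FRET substrate.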

[16] = target: Estrogen receptor (Homo sapiens) (UniProt P03372); assay: qHTS assay to identify small molecule antagonists of the estrogen receptor alpha (ER-alpha) signaling pathway (AID 743069; active = well fitted curve in the direction sought with a large enough effect in the signal ratio in the repeat runs, not every such curve was filed as active; the % refers to the signal ratio)
In short: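 Antagonist mode: compounds in DMSO were co-added with 17beta-estradiol to ER-alpha-bla HEK293 cells (2% charcoal-stripped serum) and left 18 h at 37C. Reporter inhibition was measured as FRET fluorescence after 2 h LiveBLAzer substrate at room temperature.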

[17] = target: Estrogen receptor (Homo sapiens) (UniProt P03372); assay: qHTS assay to identify small molecule agonists of the estrogen receptor alpha (ER-alpha) signaling pathway (AID 743075; calls by dose curve;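 note: HEK293 GripTite cells with ER-alpha and UAS-driven beta-lactamase reporter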)
[18] = target: Estrogen receptor (Homo sapiens) (UniProt P03372); assay: qHTS assay to identify small molecule agonists of the estrogen receptor alpha (ER-alpha) signaling pathway using the BG1 cell line (AID 743079); conditions: BG1Luc4E2 cells, ERE-luciferase agonist, 22 h; activation: at 70.3 µM (top of the series); note: nearly all actives have a fitted effect of over 20% in size
[19] = qHTS assay to identify small molecule antagonists of the estrogen receptor alpha (ER-alpha) signaling pathway using the BG1 cell line (AID 743080; calls by dose curve;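 note: BG1 cells stimulated with 17beta-estradiol alongside compound; nearly all actives have a fitted effect of over 25% in size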; note: potency is the fitted concentration of half-maximal effect)
In short: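 BG1Luc4E2, endogenous ER-alpha, 4xERE-luc; 5 d charcoal-stripped FBS, phenol red free; 24 h plating; cpd + 17beta-estradiol 21.5 h, 37 C/5% CO2; CellTiter-Fluor viability 30 min, then ONE-Glo luciferase 30 min RT.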

Estrogen receptor (Homo sapiens), sequence (P03372 whole entry, looked up): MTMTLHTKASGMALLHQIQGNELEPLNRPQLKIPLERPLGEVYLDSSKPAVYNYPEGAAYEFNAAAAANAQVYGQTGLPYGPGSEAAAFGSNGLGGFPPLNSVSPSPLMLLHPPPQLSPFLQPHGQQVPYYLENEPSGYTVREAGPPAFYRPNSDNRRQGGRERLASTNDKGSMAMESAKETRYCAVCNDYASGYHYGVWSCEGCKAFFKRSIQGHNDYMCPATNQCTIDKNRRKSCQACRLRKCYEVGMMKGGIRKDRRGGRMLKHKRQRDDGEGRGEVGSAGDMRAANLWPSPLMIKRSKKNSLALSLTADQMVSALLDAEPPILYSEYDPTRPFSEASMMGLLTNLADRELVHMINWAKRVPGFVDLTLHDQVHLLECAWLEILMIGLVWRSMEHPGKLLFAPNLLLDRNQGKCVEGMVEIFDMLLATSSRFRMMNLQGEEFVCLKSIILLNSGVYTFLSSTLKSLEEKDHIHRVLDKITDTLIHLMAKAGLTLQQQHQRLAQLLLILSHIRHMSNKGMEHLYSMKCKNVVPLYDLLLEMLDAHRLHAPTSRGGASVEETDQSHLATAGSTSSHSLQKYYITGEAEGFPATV
Peroxisome proliferator-activated receptor gamma (Homo sapiens), sequence (P37231 whole entry, looked up): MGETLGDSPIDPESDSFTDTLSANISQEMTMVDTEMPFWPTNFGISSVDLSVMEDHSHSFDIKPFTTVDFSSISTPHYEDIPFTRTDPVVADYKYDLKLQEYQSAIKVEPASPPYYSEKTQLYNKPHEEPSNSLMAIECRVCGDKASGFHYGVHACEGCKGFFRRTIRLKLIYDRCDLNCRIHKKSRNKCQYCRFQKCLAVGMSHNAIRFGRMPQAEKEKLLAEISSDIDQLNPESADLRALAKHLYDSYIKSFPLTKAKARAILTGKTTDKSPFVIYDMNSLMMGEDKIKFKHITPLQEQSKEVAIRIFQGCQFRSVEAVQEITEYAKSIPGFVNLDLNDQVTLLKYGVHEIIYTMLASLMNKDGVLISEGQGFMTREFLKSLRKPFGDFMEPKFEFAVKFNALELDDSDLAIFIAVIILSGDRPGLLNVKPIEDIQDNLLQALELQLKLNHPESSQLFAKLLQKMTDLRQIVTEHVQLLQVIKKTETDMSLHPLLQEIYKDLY
Aryl hydrocarbon receptor (Homo sapiens), sequence (P35869 whole entry, looked up): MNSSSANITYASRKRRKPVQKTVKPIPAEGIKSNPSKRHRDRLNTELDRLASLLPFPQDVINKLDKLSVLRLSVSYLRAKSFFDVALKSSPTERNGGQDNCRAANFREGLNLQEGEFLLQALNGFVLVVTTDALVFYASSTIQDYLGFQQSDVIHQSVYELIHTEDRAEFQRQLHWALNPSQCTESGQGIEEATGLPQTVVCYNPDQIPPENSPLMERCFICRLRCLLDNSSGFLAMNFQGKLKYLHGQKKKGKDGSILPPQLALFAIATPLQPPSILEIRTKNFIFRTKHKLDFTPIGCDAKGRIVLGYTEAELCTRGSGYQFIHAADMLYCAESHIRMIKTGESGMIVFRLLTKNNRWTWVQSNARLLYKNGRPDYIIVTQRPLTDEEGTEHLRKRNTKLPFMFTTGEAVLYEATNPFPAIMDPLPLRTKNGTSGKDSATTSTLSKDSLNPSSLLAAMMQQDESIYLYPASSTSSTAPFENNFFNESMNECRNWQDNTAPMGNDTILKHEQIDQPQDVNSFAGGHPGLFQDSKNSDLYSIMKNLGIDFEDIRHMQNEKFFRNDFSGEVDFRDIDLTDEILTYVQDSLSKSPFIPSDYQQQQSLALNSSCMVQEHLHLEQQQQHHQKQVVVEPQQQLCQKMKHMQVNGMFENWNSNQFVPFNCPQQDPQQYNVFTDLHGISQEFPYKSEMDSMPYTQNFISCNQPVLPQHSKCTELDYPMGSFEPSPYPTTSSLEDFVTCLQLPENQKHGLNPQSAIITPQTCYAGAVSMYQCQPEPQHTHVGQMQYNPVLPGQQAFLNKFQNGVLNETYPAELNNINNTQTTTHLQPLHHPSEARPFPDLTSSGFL
Aromatase (Homo sapiens), sequence (P11511 whole entry, looked up): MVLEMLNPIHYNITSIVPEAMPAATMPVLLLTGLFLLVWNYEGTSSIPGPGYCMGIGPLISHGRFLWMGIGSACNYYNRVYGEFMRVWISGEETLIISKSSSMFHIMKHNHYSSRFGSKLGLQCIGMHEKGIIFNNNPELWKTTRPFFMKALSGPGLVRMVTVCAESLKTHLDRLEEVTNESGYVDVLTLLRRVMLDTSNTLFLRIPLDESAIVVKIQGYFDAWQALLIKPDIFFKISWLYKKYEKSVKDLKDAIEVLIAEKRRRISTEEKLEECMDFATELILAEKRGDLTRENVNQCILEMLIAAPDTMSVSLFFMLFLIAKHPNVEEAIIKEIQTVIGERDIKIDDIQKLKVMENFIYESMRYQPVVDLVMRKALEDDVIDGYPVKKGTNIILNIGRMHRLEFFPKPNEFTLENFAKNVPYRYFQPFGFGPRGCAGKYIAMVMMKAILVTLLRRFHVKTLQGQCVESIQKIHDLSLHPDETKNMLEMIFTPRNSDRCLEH

Row | Structure (SMILES) | Potency [1] | Potency [2] | outcome [3] | Potency [4] | Potency [5] | Potency (Aromatase (Homo sapiens)) | Potency [6] | Potency [7] | Potency [8] | Potency [9] | Potency [10] | Potency [11] | Potency [12] | Potency [13] | Potency [14] | Potency [15] | Potency [16] | Potency [17] | Potency [18] | Potency [19]
1 | CC(C)(c1ccccc1)c1ccccc1 | inactive | inactive | inactive | inactive | inactive | inactive | inactive | inactive | inactive | inactive | inactive | inactive | inactive | inactive |  |  |  |  |  | 
2 | CCCCCCCC/C=C\CCCCCCCCO | inactive | inactive | inactive |  | inactive | inactive | inactive | inactive | inactive | inactive | inactive | inactive | inactive |  | inactive | inactive |  |  |  | 
3 | C[C@@H]1CN(CCCn2c3ccccc3c3ccccc32)C[C@H](C)N1 | 10.6 µM (active) | 8.41 µM (active) |  |  | inactive |  | 26.6 µM (active) |  |  | 23.7 µM (active) |  | 26.6 µM (active) | inactive | inactive | inactive |  |  |  |  | 
4 | C[C@@H](O[C@H]1OCCN(Cc2n[nH]c(=O)[nH]2)[C@H]1c1ccc(F)cc1)c1cc(C(F)(F)F)cc(C(F)(F)F)c1 | 13.3 µM (active) | 10.6 µM (active) |  |  | inactive | 29.8 µM (active) | inactive |  | inactive |  |  |  | 29.8 µM (active) |  |  |  |  |  |  | 
5 | CCC1CO1 (stereo unspecified) | inactive | inactive | inactive |  | inactive | inactive | inactive |  | inactive |  | inactive | inactive | inactive |  | inactive |  |  |  |  | 
6 | O=c1cc(-c2ccccc2)oc2cc(O)cc(O)c12 | 54.5 µM (active) | 54.5 µM (active) | inactive | inactive | inactive |  | 12.2 µM (active) |  |  | inactive |  | inactive |  |  |  |  |  |  |  | 
7 | CCn1cc(C(=O)O)c(=O)c2cc(F)c(N3CCNCC3)cc21 | inactive |  | inactive | inactive | inactive | inactive | inactive | inactive | inactive | inactive | inactive | inactive | inactive |  | inactive | inactive | inactive | inactive | inactive | inactive
8 | O=C(Nc1cccc2c(=O)cc(-c3nn[nH]n3)oc12)c1ccc(OCCCCc2ccccc2)cc1 | inactive | inactive | inactive | inactive | inactive | inactive | inactive | inactive | inactive | inactive |  | 29.8 µM (active) | inactive | inactive | inactive |  |  |  |  | 
9 | CC(C)Nc1cccnc1N1CCN(C(=O)c2cc3cc(NS(C)(=O)=O)ccc3[nH]2)CC1 | inactive |  | inactive | inactive | inactive | inactive | inactive |  | inactive | inactive |  | inactive | inactive | inactive | inactive | inactive | inactive | inactive | inactive | inactive
10 | CC(C)C=O | inactive | inactive | inactive | inactive | inactive | inactive | inactive | inactive |  | inactive | inactive | inactive | inactive |  | inactive |  |  |  |  | 
11 | C[C@@]12CCC[C@H]1[C@@H]1CC[C@H]3C[C@@H](O)CC[C@]3(C)[C@H]1CC2 | inactive | inactive | inactive |  | inactive |  |  |  |  | inactive | inactive | inactive | inactive |  |  |  |  |  |  | 
12 | c1csc(SSc2cccs2)c1 | inactive | inactive | inactive | inactive | inactive | inactive | inactive |  |  | inactive | inactive | inactive |  |  | inactive | inactive |  |  |  | 
13 | CC(=O)NC1(c2cccc(F)c2)CCN(CC[C@@]2(c3ccc(Cl)c(Cl)c3)CN(c3ccccc3)C(=O)CO2)CC1 | 7.72 µM (active) | 10.9 µM (active) |  | 39 µM (active) |  |  | inactive | 43.4 µM (active) |  | 34.8 µM (active) |  | 19.4 µM (active) | inactive |  | 48.7 µM (active) | 43.8 µM (active) |  | inactive |  | 54.6 µM (active)
14 | O=C(O)CCCCCCCCCCCBr | inactive |  | inactive | inactive | inactive | inactive | inactive | inactive |  | inactive |  | inactive | inactive | inactive | inactive |  | inactive | inactive | inactive | inactive
15 | CN1C[C@H](C(=O)N[C@]2(C)O[C@@]3(O)[C@@H]4CCCN4C(=O)[C@H](Cc4ccccc4)N3C2=O)C[C@@H]2c3cccc4[nH]cc(c34)C[C@H]21 | 21.1 µM (active) | 26.6 µM (active) |  | inactive | inactive | inactive | inactive |  |  | 29.8 µM (active) |  | 29.8 µM (active) | inactive |  | inactive |  | inactive | inactive |  | inactive
